Results as given in PubChem BioAssay (NCI).
Compounds without any hit were thinned out: in the full panel of roughly 83,000, 20% have a hit.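 Values shown are percent growth following 48 h exposure of cells in 96-well plates to a single concentration of compound; below 10 was considered active.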 Activity calls are given as the source filed them.

Tested on: MDA-MB-468 breast
Experiment: NCI-60 one-dose screen, 48 h (100 = growth as untreated, 0 = no growth, -100 = all killed)
Conditions: 10 µM unless noted

## COc1ccc(Cn2c(SC)nc(=O)n(Cc3ccc(Cl)cc3)c2=O)cc1
  growth: 107% (inactive)

## CN1CCN(C(=O)[C@]2(C)CC[C@]3(C)CC[C@]4(C)C(=CC(=O)[C@@H]5[C@@]6(C)CCC(=O)NC(C)(C)[C@@H]6CC[C@]54C)[C@@H]3C2)CC1
  growth: 101% (inactive)

## CC(=O)c1ccc(-n2c(-c3cc(-c4ccsc4)n[nH]3)n[nH]c2=S)cc1
  growth: 97.3% (inactive)

## Cc1cc2c(cc1C)NC1=C(N2)OC(c2c3ccccc3cc3ccccc23)C1=O (stereo not drawn)
  growth: -18.6% (active)

## CCN(CC)CCn1c2ccc(O)cc2c2sc3cc(O)ccc3c(=O)c21
  growth: 47.8% (inactive)

## O=C(Nc1ccc2c(c1)OCCO2)C(=O)c1c[nH]c2ccccc12
  growth: -0.365% (active)

## CC/C(=C(/c1ccc(Cl)cc1)c1ccc(OCCN2CCCC2)cc1)c1ccccc1
  growth: 46.9% (inactive)

## COc1ccc(C2=NN(C(C)=O)C(c3ccc(Oc4ccnc5cc(Cl)ccc45)c(OC)c3)C2)cc1 (stereo not drawn)
  growth: 54% (inactive)

## COc1cc2c(O)n(CCCn3ccnc3)c3c4cnc5cccc(c(=O)c3c2cc1OC)c54
  growth: 4.34% (active)

## CCCCCCN1C(=O)CN=C1Nc1ccc2cc3ccc(NC4=NCC(=O)N4CCCCCC)cc3nc2c1
  growth: 3.94% (active)

## CO[C@H]1CC[C@@]2(C)C(=CC[C@H]3[C@@H]4C[C@H](O)C[C@@]4(C)CC[C@@H]32)C1
  growth: -12.8% (active)

## O=C(CNc1ccc(Cl)cc1)Nc1ccc(-c2nc3ccccc3s2)cc1
  growth: -11.2% (active)

## CC1(C)CC[C@]23CC[C@]4(C)[C@H](CC[C@@H]5[C@@]6(C)C/C(=C/c7ccncc7)C(=O)C(C)(C)[C@@H]6CC[C@]54C)[C@H]2[C@H]1OC3=O
  growth: 58.8% [100 µM] (inactive)
